Test results from PubChem BioAssay (NCATS).
Where “and” joins values, the source holds several entries; their conditions need not be identical. Equal entries are not always repeated. Records with an inconclusive call do not appear. Calls of active or inactive are those of the source. Calls come from the whole dose curve; as a rule, active = well fitted inhibition curve with a large enough effect; inconclusive = small, poorly fitted or top-dose-only effect; inactive = flat fitted curve, though single readings scatter. *1 amine or outer side, *2 acyl side, *3 side chain or, on linkers, in order; H or OH if unused. Where a SMILES comes first, the peptide text is derived from it. Bridges are numbered along the chain shown (N, C = ends). [ ]: non-standard residue; d: D form. The star is where a group is joined. X5 = NC1=N[C@@H]([C@H](N[*:1])C(=O)[*:2])C[C@H](O)N1; ΔAla(Z-3-ureido) = NC(=O)N/C=C(\N)C(=O)O; β3hOrn = NCCC[C@H](N)CC(=O)*; Dap = NC[C@H](N)C(=O)O

Legend:
[1] = Drug repurposing screens with cells derived from glioblastoma tumor samples (AID 1345199); settings: GBM patient neurospheres viability, ATP luminescence, 48 h; note: nearly all actives have a fitted effect of over 40% in size
How it was run: (§1)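 Four patient lines of CD133+ GBM neurospheres were screened at several concentrations; hits were retested in those lines plus three slower-growing GBM lines, using 48-hour treatment and ATP-based viability.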

[2] = tested on: astro; assay: as above; settings: viability, ATP luminescence, 48 h; series mostly up to 45.9 µM
How it was run: as §1

[3] = at 45.9 µM (top of the series), tumour line B
[4] = at 45.9 µM (top of the series), tumour line D
[5] = at 46 µM (top of the series), tumour line A
[6] = at 46.1 µM (top of the series), tumour line C
[7] = at 20 µM (top of the series), tumour line C
[8] = at 21.2 µM (top of the series), tumour line B
[9] = at 21.2 µM (top of the series), tumour line D
[10] = at 21.3 µM (top of the series), tumour line A
% is set by controls: 0 for no effect and ±100 for the full control effect.

CC(C)C[C@H](NC(=O)[C@@H](COC(C)(C)C)NC(=O)[C@H](Cc1ccc(O)cc1)NC(=O)[C@H](CO)NC(=O)[C@H](Cc1c[nH]c2ccccc12)NC(=O)[C@H](Cc1cnc[nH]1)NC(=O)[C@@H]1CCC(=O)N1)C(=O)N[C@@H](CCCN=C(N)N)C(=O)N1CCC[C@H]1C(=O)NNC(N)=O
inactive: activity, negative = cell killing [1, 3] -16.4% and -7.35% | activity, negative = cell killing [1, 4] -27.1% and -14% | activity, negative = cell killing [1, 5] -28.3% and -17.4% | activity, negative = cell killing [1, 6] -8.14% and 8.02% | Potency [2]

CC1CS(=O)(=O)CCN1/N=C/c1ccc([N+](=O)[O-])o1 (stereo not given)
inactive: activity, negative = cell killing [1, 7] -27.2% | activity, negative = cell killing [1, 8] -10% | activity, negative = cell killing [1, 9] -29.2% | activity, negative = cell killing [1, 10] -23% | Potency [2]

CCC(Oc1ccccc1)C(=O)N[C@@H]1C(=O)N2[C@@H]1SC(C)(C)[C@@H]2C(=O)O (stereo not given in full)
inactive: activity, negative = cell killing [1, 3] -4.6% | activity, negative = cell killing [1, 4] -5.25% | activity, negative = cell killing [1, 5] -9.92% | activity, negative = cell killing [1, 6] -0.932% | Potency [2]

NC(=O)C1c2ccccc2CCc2ccccc21
inactive: activity, negative = cell killing [1, 3] 4.21% | activity, negative = cell killing [1, 4] -18.6% | activity, negative = cell killing [1, 5] -34% | activity, negative = cell killing [1, 6] -17.6% | Potency [2]

CO/N=C(\C(=O)N[C@@H]1C(=O)N2C(C(=O)O)=C(CSc3nc(C)c(CC(=O)O)s3)CS[C@H]12)c1csc(N)n1
inactive: activity, negative = cell killing [1, 3] -4.93% | activity, negative = cell killing [1, 4] 3.79% | activity, negative = cell killing [1, 5] -22% | activity, negative = cell killing [1, 6] -20.8% | Potency [2]

O=P(O)(O)CP(=O)(O)O
inactive: activity, negative = cell killing [1, 3] -7.32% | activity, negative = cell killing [1, 4] -1.92% | activity, negative = cell killing [1, 5] -22% | activity, negative = cell killing [1, 6] -17.6% | Potency [2]

OCC1(CO)COC(C(Cl)(Cl)Cl)OC1
inactive: activity, negative = cell killing [1, 3] -8.7% | activity, negative = cell killing [1, 4] -7.18% | activity, negative = cell killing [1, 5] -26.1% | activity, negative = cell killing [1, 6] -4.39% | Potency [2]

O=C1NC(=O)[C@H]2[C@@H]1[C@@H]1C=C[C@H]2C1
inactive: activity, negative = cell killing [1, 3] -11.5% | activity, negative = cell killing [1, 4] -1.45% | activity, negative = cell killing [1, 5] -23% | activity, negative = cell killing [1, 6] -6.43% | Potency [2]

CC(=O)Oc1cccc(C(=O)O)c1OC(C)=O
inactive: activity, negative = cell killing [1, 3] -9% | activity, negative = cell killing [1, 4] -8.06% | activity, negative = cell killing [1, 5] -12.3% | activity, negative = cell killing [1, 6] -14.6% | Potency [2]

COC(=O)CCC[N+](C)(C)C
inactive: activity, negative = cell killing [1, 3] 2.12% | activity, negative = cell killing [1, 4] -8.53% | activity, negative = cell killing [1, 5] -30.6% | activity, negative = cell killing [1, 6] -18.9% | Potency [2]

CN[C@@H]1[C@@H](O)[C@@H](O[C@@H]2[C@@H](O)[C@H](O[C@H]3O[C@H](CN)[C@@H](O)[C@H](O)[C@H]3O)[C@@H](N)C[C@H]2NC(=O)C(O)CN)OC[C@]1(C)O (stereo not given in full)
inactive: activity, negative = cell killing [1, 3] -11% | activity, negative = cell killing [1, 4] -1.91% | activity, negative = cell killing [1, 5] 4.63% | activity, negative = cell killing [1, 6] 1.73% | Potency [2]

CC(=O)N[C@@H]1C(O[C@H]2O[C@H](C(=O)O)C(O)[C@H](O)[C@H]2O)[C@H](O)[C@@H](CO)O[C@H]1O[C@@H]1C(C(=O)O)O[C@@H](O[C@H]2[C@H](O)[C@@H](CO)OC(O)[C@@H]2NC(C)=O)[C@H](O)[C@H]1O (stereo not given in full)
inactive: activity, negative = cell killing [1, 3] -6.99% | activity, negative = cell killing [1, 4] -9.84% | activity, negative = cell killing [1, 5] -10.4% | activity, negative = cell killing [1, 6] -7.36% | Potency [2]

NC[C@H]1O[C@H](O[C@H]2[C@H](O)[C@@H](O[C@H]3O[C@H](CO)[C@@H](O)[C@H](N)[C@H]3O)[C@H](N)C[C@@H]2N)[C@H](N)C[C@@H]1O
inactive: activity, negative = cell killing [1, 7] 1.26% | activity, negative = cell killing [1, 8] -9.72% | activity, negative = cell killing [1, 9] -3.61% | activity, negative = cell killing [1, 10] -18.4% | Potency [2]

CCCCCCCCCCCCOCCCN
inactive: activity, negative = cell killing [1, 3] -9.11% | activity, negative = cell killing [1, 4] 2.93% | activity, negative = cell killing [1, 5] -39.4% | activity, negative = cell killing [1, 6] -14.6% | Potency [2]

NCCC[C@H](N)CC(=O)N[C@H]1CNC(=O)[C@H]([C@H]2C[C@H](O)NC(N)=N2)NC(=O)/C(=C/NC(N)=O)NC(=O)[C@H](CO)NC(=O)[C@H](CO)NC1=O (β3hOrn-[Dap]SS[ΔAla(Z-3-ureido)][X5]; lactam 1-C)
inactive: activity, negative = cell killing [1, 3] -0.927% | activity, negative = cell killing [1, 4] -12.2% | activity, negative = cell killing [1, 5] -14.8% | activity, negative = cell killing [1, 6] -14% | Potency [2]

NCC[C@H](O)C(=O)N[C@@H]1C[C@H](N)[C@@H](O[C@H]2O[C@H](CN)CC[C@H]2N)[C@H](O)[C@H]1O[C@H]1O[C@H](CO)[C@@H](O)[C@H](N)[C@H]1O
inactive: activity, negative = cell killing [1, 3] -11.6% | activity, negative = cell killing [1, 4] -8.34% | activity, negative = cell killing [1, 5] -19.6% | activity, negative = cell killing [1, 6] -19.9% | Potency [2]

NCC(O)CC(=O)O (stereo not given)
inactive: activity, negative = cell killing [1, 3] -5.1% | activity, negative = cell killing [1, 4] -3.38% | activity, negative = cell killing [1, 5] -5.53% | activity, negative = cell killing [1, 6] 12.2% | Potency [2]

C=CC(=O)O
inactive: activity, negative = cell killing [1, 3] -8.62% | activity, negative = cell killing [1, 4] -6.79% | activity, negative = cell killing [1, 5] -25.8% | activity, negative = cell killing [1, 6] -0.506% | Potency [2]

CCCCO
inactive: activity, negative = cell killing [1, 3] -10.8% | activity, negative = cell killing [1, 4] 1.03% | activity, negative = cell killing [1, 5] -9.11% | activity, negative = cell killing [1, 6] 6.27% | Potency [2]

O=C1[O][Bi][O]c2ccccc21
inactive: activity, negative = cell killing [1, 3] -16% | activity, negative = cell killing [1, 4] -27.4% | activity, negative = cell killing [1, 5] -26.1% | activity, negative = cell killing [1, 6] -6.82% | Potency [2]

N[C@H](CC(=O)O)C(=O)O
inactive: activity, negative = cell killing [1, 3] 13.2% | activity, negative = cell killing [1, 4] 11.3% | activity, negative = cell killing [1, 5] 11.8% | activity, negative = cell killing [1, 6] -1.3% | Potency [2]
